{"source": "PubChem BioAssay AID2732", "about": "(Emory University Molecular Libraries Screening Center, 2010)", "note": "Out of some 220,000 compounds screened, about 8,200 (3.7%) were called active. The list comes from a sample in which actives are over-represented; it also holds similar structures and randomly drawn compounds. A number with no mark means an inactive call.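 Rule for the calls: active = compounds that reduced the stress-induced luciferase reporter signal by more than about 70% of percent inhibition (limit read from the data); inactive = the rest.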"}
{"assay": "blockers of ER-stress CHOP reporter expression – cell-based, unfolded protein response, luciferase reporter, primary screen (AID 2732);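 note: 0% = tunicamycin plus vehicle and 100% = wells without tunicamycin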", "settings": "CHO-K1 CHOP-promoter luciferase, tunicamycin-induced, 15-18 h; at 10 µM; stronger effect = higher value"}
{"molecule": "COc1ccc(CNC(=O)CCC(=O)Nc2nnc(C(C)C)s2)cc1", "inhibition": "11.9%"}
{"molecule": "NC(=O)C1=CN(C2OC(COP(=O)(O)OP(=O)(O)OC[C@H]3O[C@@H](n4cnc5c(N)ncnc54)C(OP(=O)(O)O)[C@H]3O)C(O)C2O)C=CC1", "note": "(stereo partly drawn)", "inhibition": "-6.4%"}
{"molecule": "COc1ccc(-c2noc(-c3cccc(OC)c3OC)n2)cc1OC", "inhibition": "19%"}
{"molecule": "CCN1CCN(c2cc3nc(C)n(Cc4ccccc4)c(=O)c3cc2NC(=O)c2ccccc2F)CC1", "inhibition": "95.7% (active)"}
{"molecule": "COc1cccc(N2C(=O)CC(N3CCc4ccccc4C3)C2=O)c1", "note": "(stereo not drawn)", "inhibition": "-8.87%"}
{"molecule": "O=C(CNCCC1=CCCCC1)Nc1ccccc1N1CCCCCC1", "inhibition": "72.9% (active)"}
{"molecule": "O=C(Cn1c(=O)n(Cc2ccco2)c(=O)c2ccccc21)NCC1CCCO1", "note": "(stereo not drawn)", "inhibition": "19%"}
{"molecule": "COC(=O)c1sc(NC(=S)NC(=O)c2ccc(C)cc2)nc1C", "inhibition": "-2.37%"}
{"molecule": "Nc1ccccc1Sc1ccc(C(F)(F)F)cc1[N+](=O)[O-]", "inhibition": "-6.84%"}
{"molecule": "CC(C)(C)C(=O)NNC(=O)c1ccc(Oc2cc(Cl)cc(Cl)c2)o1", "inhibition": "1.32%"}
{"molecule": "CCCCCCC(=O)N(O)C1CC(=O)N(c2ccccc2)C1=O", "note": "(stereo not drawn)", "inhibition": "106% (active)"}
{"molecule": "O=c1c(/C=N/O)coc2ccc(Cl)cc12", "inhibition": "3.04%"}
{"molecule": "Brc1ccc(-c2noc(-c3ccccc3)n2)o1", "inhibition": "26.1%"}
{"molecule": "Cc1cc(N2CCN(c3ccc(F)cc3)CC2)n2ncnc2n1", "inhibition": "1.35%"}
{"molecule": "Cc1oc(C(N)=O)cc1COc1ccc(C(N)=O)cc1", "inhibition": "0.47%"}
{"molecule": "CCN(C(=O)COC(=O)c1ccc(COc2ccc3c(C)cc(=O)oc3c2)cc1)C1CCS(=O)(=O)C1", "note": "(stereo not drawn)", "inhibition": "-17.9%"}
{"molecule": "Cc1ccc(NC(=O)c2sc3nc(N)c(C#N)cc3c2N)cc1", "inhibition": "-25.7%"}
{"molecule": "COC(=O)[C@H](Cc1ccccc1)NC(=O)Nc1ccc(OC)cc1", "inhibition": "4.48%"}
{"molecule": "COc1ccc(C2/C=C\\CN(S(=O)(=O)c3cccs3)CC(=O)N2Cc2ccc(F)cc2)cc1", "note": "(stereo not drawn)", "inhibition": "4.62%"}
{"molecule": "O=C(NC1CC1)C1=C[C@H](c2c[nH]c3ccccc23)C[C@H](OCc2ccc(CO)cc2)O1", "inhibition": "0.14%"}
{"molecule": "CCn1c2ccccc2c2cc(NC(=S)N3CCOCC3)ccc21", "inhibition": "30.3%"}
{"molecule": "O=C(NCc1cccnc1)Nc1cccc(NC(=O)NCc2cccnc2)c1F", "inhibition": "7.4%"}
{"molecule": "Cc1c([N+](=O)[O-])c(N)nn1C", "inhibition": "4.08%"}
{"molecule": "CC(C)c1ccc(NC(=S)NC2CC3C=CC2C3)cc1", "note": "(stereo not drawn)", "inhibition": "51.2%"}
{"molecule": "Oc1ccc(N=Cc2c(O)ccc3ccccc23)cc1", "inhibition": "40.5%"}
{"molecule": "COc1ccc(S(=O)(=O)Nc2c(C)n(C)n(-c3ccccc3)c2=O)cc1", "inhibition": "-21.7%"}
{"molecule": "CCn1c(SCC(=O)Nc2nc3ccc(OC)cc3s2)nnc1-c1ccoc1C", "inhibition": "14.3%"}
{"molecule": "Cc1ccc(-c2nc3ccccc3[nH]c2=O)cc1", "inhibition": "-30.2%"}
{"molecule": "COc1ccc(CS(=O)/C(Cl)=C(/Cl)C(=O)Nc2ccc(OC)nc2)cc1", "note": "(stereo not drawn)", "inhibition": "107% (active)"}
{"molecule": "CCOC(=O)c1cn(CC)c2cc(F)c(F)cc2c1=O", "inhibition": "-15.5%"}
{"molecule": "COc1ccccc1N(CC(=O)Nc1ccc(C(F)(F)F)cc1)S(C)(=O)=O", "inhibition": "12.5%"}
{"molecule": "Cc1cc(NC(=O)OC(C)C)ccc1-c1ccc(NC(=O)OC(C)C)cc1C", "inhibition": "25.1%"}
{"molecule": "CCCCN1C(=O)/C(=C/C=C2/C=Cc3ccccc3N2CC)SC1=S", "inhibition": "70.5% (active)"}
{"molecule": "O=C(Nc1cccc(S(=O)(=O)NC2=NCCC2)c1)C1CCCCC1", "inhibition": "3.64%"}
{"molecule": "O=C1C(Cc2ccc(O)cc2)NC(=S)N1Cc1ccccc1", "note": "(stereo not drawn)", "inhibition": "-7.09%"}
{"molecule": "CNc1nnc(-c2ccco2)s1", "inhibition": "7.19%"}
{"molecule": "Nc1nnn(CC(=O)N/N=C/c2ccc(O)cc2)n1", "inhibition": "-8.23%"}
{"molecule": "O=C(CCS(=O)(=O)c1ccccc1Cl)Nc1ccc(S(=O)(=O)Nc2ncccn2)cc1", "inhibition": "3.66%"}
{"molecule": "Cc1nc(C)c2c(c1C(F)(F)F)-c1ccccc1C2(F)F", "inhibition": "84.7% (active)"}
{"molecule": "Cc1ccc(O)c(NC(=O)COc2cc(C)ccc2C)c1", "inhibition": "5.05%"}
{"molecule": "Cc1ccc(C(=O)NCC(=O)OCC(=O)Nc2cccc(S(=O)(=O)N3CCCC3)c2)cc1C", "inhibition": "-17.8%"}
{"molecule": "S=c1[nH]nc(-c2ccccc2)n1/N=C/c1c[nH]c2ccccc12", "inhibition": "30.5%"}
{"molecule": "Cc1ccc(NC(=O)CSc2nnc(COc3ccccc3C)o2)cc1", "inhibition": "39.4%"}
{"molecule": "Cc1nnc(NC(=O)CCCOc2ccccc2)s1", "inhibition": "26.2%"}
{"molecule": "NC(N)=N/N=C/c1ccc(Cl)c([N+](=O)[O-])c1", "inhibition": "-23.8%"}
{"molecule": "Cc1ccc(Cc2nc(-c3cccc(C)c3)no2)cc1", "inhibition": "83.2% (active)"}
{"molecule": "O=C(NCc1ccccc1)c1ccc(S(=O)(=O)Nc2cccc(C(F)(F)F)c2)cc1", "inhibition": "26.6%"}
{"molecule": "Cc1ccc(C)c2c1cc(C)c1nnc(SCC(=O)Nc3cccc(C(=O)O)c3)n12", "inhibition": "-9.73%"}
{"molecule": "O=C(COc1ccccc1F)NC1CC1", "inhibition": "40%"}
{"molecule": "COc1ccc(-c2csc(Nc3ccccn3)n2)cc1", "inhibition": "-4.38%"}
{"molecule": "O=C(C1CC1)N1CCN=C1SCc1ccc(Cl)cc1", "inhibition": "5.04%"}
{"molecule": "COc1ccccc1-n1c(SCC(=O)O)nc2sc3c(c2c1=O)CCC3", "inhibition": "8.81%"}
{"molecule": "OCCCNc1nccc(-c2cc(Nc3cccc(Cl)c3)ncn2)n1", "inhibition": "103% (active)"}
{"molecule": "Cc1cc(C)cc(OCc2nnc(SCC(=O)OC3CCCCC3)o2)c1", "inhibition": "25.7%"}
{"molecule": "N/C(=N\\S(=O)(=O)c1ccc(Cl)cc1)N1CCOCC1", "inhibition": "13.5%"}
{"molecule": "COc1ccc(/C=N/NC(=O)Cn2cc(C(F)(F)F)ccc2=O)cc1", "inhibition": "-10.7%"}
{"molecule": "COc1ccc2c(c1)C(=C(C#N)C#N)C(=O)N2CCc1ccccc1", "inhibition": "-16.5%"}
{"molecule": "Cn1c(=O)c2c(nc(N/N=C/c3cccs3)n2Cc2ccc(Br)cc2)n(C)c1=O", "inhibition": "79.6% (active)"}
{"molecule": "CCOC(=O)CN(C)S(=O)(=O)c1ccc(-c2cc(C(=O)OC)sc2C(F)(F)F)cc1", "inhibition": "-2.09%"}
{"molecule": "FC(F)(F)c1nc(-c2ccccc2)ncc1-c1nnnn1-c1ccccc1", "inhibition": "49.3%"}
{"molecule": "N#Cc1ccc(C(=O)Nc2nc(-c3cccs3)c(C(=O)C(F)(F)F)s2)cc1", "inhibition": "74.7% (active)"}
{"molecule": "Cc1ccc(C(=O)NNC(=O)c2cccs2)cc1", "inhibition": "-31.6%"}
{"molecule": "CC(C)C[C@H](CO)Nc1nc(N(C)c2cccc(Cl)c2)c2ncn(C(C)C)c2n1", "inhibition": "21.8%"}
{"molecule": "Fc1ccccc1/C=N/n1c(-c2cccnc2)n[nH]c1=S", "inhibition": "6.74%"}
{"molecule": "C=CCn1c(N)c(C(=O)OCC(C)C)c2nc3ccccc3nc21", "inhibition": "18%"}
{"molecule": "CCN1CCC2(CC1)N=C(c1ccc(F)cc1)C(=S)N2C(=O)c1ccc(C)cc1", "inhibition": "95.4% (active)"}
{"molecule": "CCCc1nc2c(c(=O)c3ccccc3n2C)c(=O)n1-c1cc(C)cc(C)c1", "inhibition": "-14.6%"}
{"molecule": "CCCCN1Cc2c(nc3cc(-c4ccccc4)[nH]n3c2=O)C1=O", "inhibition": "-7.2%"}
{"molecule": "COc1ccc(/C=C/C(=O)Nc2ccc(C)cc2)cc1S(=O)(=O)N1CCOCC1", "inhibition": "-1.01%"}
{"molecule": "S=C(NCc1cccnc1)Nc1ccc(Cl)cc1Cl", "inhibition": "2.87%"}
{"molecule": "N#CCCCn1c(O)c(N=NC(=O)C(O)c2ccccc2)c2ccccc21", "note": "(stereo not drawn)", "inhibition": "11.1%"}
{"molecule": "Cc1ccc(Nc2ccc(C(N)=O)cc2[N+](=O)[O-])cc1", "inhibition": "21.8%"}
{"molecule": "Cc1cccc(OCc2nnc(SCc3nc4cc(C(F)(F)F)ccc4c(=O)[nH]3)o2)c1", "inhibition": "104% (active)"}
{"molecule": "COC(=O)C1=C(C)N(C)C(C)=C(C(=O)OC)C1c1cccc(Br)c1", "inhibition": "71.4% (active)"}
{"molecule": "COCCn1c(=NC(=O)c2ccccc2[N+](=O)[O-])sc2cc(S(C)(=O)=O)ccc21", "inhibition": "-7.33%"}
{"molecule": "CCOC(=O)c1c(CC(C)C)csc1/N=C/C1=C(O)CCCC1=O", "inhibition": "24.8%"}
{"molecule": "CCn1c(C(C)NC(=O)c2ccc(C)cc2)n[nH]c1=S", "note": "(stereo not drawn)", "inhibition": "25.9%"}
{"molecule": "COc1ccc(-c2nc(-c3ccccc3)no2)c(OC)c1", "inhibition": "81.4% (active)"}
{"molecule": "O=C(Nc1cc(C(F)(F)F)ccc1Cl)c1cc(C2CC2)on1", "inhibition": "67%"}
{"molecule": "Cc1cc(C(F)(F)F)nn1-c1nc(-c2ccco2)cc(C(F)(F)F)n1", "inhibition": "30.6%"}
{"molecule": "CC(C)=CCc1c(O)c(CC=C(C)C)c2occ(-c3ccc(O)cc3)c(=O)c2c1O", "inhibition": "104% (active)"}
{"molecule": "COc1ccccc1-n1c(-c2cc(-c3ccco3)[nH]n2)n[nH]c1=S", "inhibition": "-7.77%"}
{"molecule": "Cc1cccc(OCCCC(=O)Nc2ccc(S(=O)(=O)N3CCCC3)cc2)c1", "inhibition": "89% (active)"}
{"molecule": "CC(C)(C)c1ccc(Oc2ccc(N)cc2)cc1", "inhibition": "107% (active)"}
{"molecule": "Cc1nc(Cl)c(C#N)c2c1CCCC2", "inhibition": "18.3%"}
{"molecule": "O=C(Nc1ccccc1N1CCCCC1)c1cccc(F)c1", "inhibition": "76% (active)"}
{"molecule": "Cc1ccc(S(=O)(=O)NC(=O)N2CCCN(Cc3ccc(F)cc3)CC2)cc1", "inhibition": "9.07%"}
{"molecule": "Cc1ccccc1CSc1nnc(CCCCCNC(=O)OC(C)(C)C)o1", "inhibition": "12.7%"}
{"molecule": "CC1=CC2=NC(=O)/C(=C/c3coc4ccccc4c3=O)C(=N)N2O1", "inhibition": "10%"}
{"molecule": "O=C(Nc1ccccc1)Nc1nnc(COc2ccccc2F)s1", "inhibition": "9.53%"}
{"molecule": "CC(C)C(=O)N1CCC2(CC1)Oc1ccc(F)cc1C(=O)C21CC(c2ccccc2)=NO1", "note": "(stereo not drawn)", "inhibition": "19.9%"}
{"molecule": "O=C1CC2(CC(c3ccc(Cl)cc3)=NO2)C(=O)N1c1ccccc1", "note": "(stereo not drawn)", "inhibition": "18.6%"}
{"molecule": "CCC1(CC)Cc2ccccc2-c2nc3ccccc3c(=O)n21", "inhibition": "16.7%"}
